Potency and affinity values are given separately. Calls of active or inactive are those of the source. Entries that show only a call come without a potency. No rule for the calls is given here.

The term inhibition denotes the drop in the measured response relative to a control, in per cent.

A short description of the assay: veev tc 83 cytopathic effect inhibition, infected cells, confirmatory (AID 624284). As to conditions: VEEV TC-83 infected cells; at 25 µM (top of the series). (Protection from cytopathic effect is a common read-out in antiviral testing.)
As to `CCN1CCN(Cc2nc3ccc(C(=O)N(C)C)cc3c(=O)n2-c2ccccc2)CC1`, the compound was called inactive.
Turning to `CCN1CCN(Cc2nc3ccc([N+](=O)[O-])cc3c(=O)[nH]2)CC1`, the inhibition is -1%.
For `CCN1CCN(Cc2nc3cc([N+](=O)[O-])ccc3c(=O)n2-c2ccccc2)CC1`, the result was inactive.
The same measure, in the same setting: the value for `CCN1CCN(Cc2nc3ccc(C(N)=O)cc3c(=O)n2-c2ccccc2)CC1` was “inactive”.
Still for that read-out and setting: the value for `CCN1CCN(Cc2nc3ccc([N+](=O)[O-])cc3c(=O)n2C(C)C)CC1` was “inactive”; that for `NS(=O)(=O)c1ccc(-n2c(-c3ccccc3)nc3ccc(Br)cc3c2=O)cc1` was “inactive”.
For `CCN1CCN(Cc2nc3cccc([N+](=O)[O-])c3c(=O)n2-c2ccccc2)CC1`, the result was inactive.

The record behind these values is PubChem BioAssay AID624284 (Southern Research Specialized Biocontainment Screening …, 2012).
